Experimental data as given in PubChem BioAssay (NCI).
This is part of a sample that, as a whole, favours compounds with a hit. Of some 83,000 tested, about 20% had one in any assay.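 Single-concentration screen, 48 h exposure, 96-well plates. Endpoint: percent growth. Below 10 = active.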 Values without a mark were called inactive. Calls of active or inactive are those of the source.

Tests used:
Test in all cases: NCI-60 one-dose screen, 48 h (100 = growth as untreated, 0 = no growth, -100 = all killed)
Settings in all cases: 10 µM unless noted
[1] = tested on: SK-MEL-2 melanoma
[2] = tested on: SN12C renal
[3] = tested on: UO-31 renal
[4] = tested on: TK-10 renal
[5] = tested on: ACHN renal
[6] = tested on: CAKI-1 renal
[7] = tested on: A498 renal
[8] = tested on: CCRF-CEM leukemia
[9] = tested on: MOLT-4 leukemia
[10] = tested on: SR leukemia
[11] = tested on: RPMI-8226 leukemia
[12] = tested on: OVCAR-8 ovarian
[13] = tested on: OVCAR-5 ovarian
[14] = tested on: OVCAR-4 ovarian
[15] = tested on: SK-OV-3 ovarian
[16] = tested on: IGROV1 ovarian
[17] = tested on: OVCAR-3 ovarian
[18] = tested on: HS 578T breast
[19] = tested on: NCI/ADR-RES ovarian
[20] = tested on: EKVX NSCLC

Structure (SMILES)	growth [1]	growth [2]	growth [3]	growth [4]	growth [5]	growth [6]	growth [7]	growth [8]	growth [9]	growth [10]	growth [11]	growth [12]	growth [13]	growth [14]	growth [15]	growth [16]	growth [17]	growth [18]	growth [19]	growth [20]
O=C(/C=C/c1ccc(Cl)cc1)/C=C/c1cc2ccccc2[nH]c1=O	98.2%	62.8%	63.9%	119%	74%	108%	94.7%	2.35% (active)	15.7%	1.79% (active)	-22.2% (active)	-11.5% (active)	128%	84.1%	99.9%	78.8%	15.9%	91.2%	86%	
C=CC[N+]1(CC)CCN=C1CCCCCCCCCCCCCCCCC (stereo unspecified)	-74% (active)		-65.5% (active)	-94.2% (active)	-86.6% (active)		-15.6% (active)	-59.4% (active)	-60% (active)	-64.7% (active)	-54.7% (active)	-95.2% (active)	-97.5% (active)	-72.2% (active)	-78.9% (active)	-86% (active)	-94.1% (active)	-41.3% (active)	-21.6% (active)	-75.7% (active)
C#Cc1nc2ccccc2c(=O)[nH]1	-21.9% (active)	-41.3% (active)	-72% (active)	-42.3% (active)	-69.2% (active)	-86.4% (active)	-61.5% (active)	-17% (active)	-21.4% (active)	2.53% (active)	-22.2% (active)	-31.3% (active)	-44.7% (active)	-74.4% (active)	49.6%	-66.2% (active)	-82.3% (active)	-4.79% (active)	-2.94% (active)	
COc1ccc(CN(c2ccc(C)cc2)C2OC(=O)c3ccccc32)cc1OC (stereo unspecified)	95.3%	99.1%	94.3%	107%	95%	99.1%	79.4%	91.3%	98.6%	83.8%	93.9%	108%	89.7%	103%	118%	116%	113%	102%	96.3%	
CCOC(=S)SCc1ccc(Cl)cc1	105%		91.1%	105%	98.1%		75.8%	130%	82.2%	80.2%	108%	101%	95.6%	95.6%	150%	104%	94.4%	107%	105%	83.8%
OCC1C2C=CC(C2)C1CO (stereo unspecified)	114%		93.1%	112%	105%		92.5%	126%	97.9%	78.7%	97%	98.6%	101%	94%	175%	101%	107%	104%	104%	102%
COc1nc2c(cc1S(=O)(=O)c1ccccc1)CCc1c-2cnn1Cc1ccccc1	74.3%		39.4%	61%	71.7%		17.6%	68.7%	44.9%	26.2%	32.8%	54%	93.6%	35.2%	58%	80.5%	64.5%	79.9%	48.2%	36.1%
CCCCN(CCCC)CCC(C)(O)c1cc2ccccc2c2ccccc12 (stereo unspecified)	122%		50.9%	104%	96.9%	87.9%	83.1%	42.4%	37.5%	39.7%	67.3%	92.6%	98.6%	109%	99.9%	6.06% (active)	69%		67.6%	103%
COc1ccc(C/C(C)=C(\c2ccc(OCCN3CCCCCC3)cc2)c2ccc(OC(=O)C3CCCCC3)cc2)cc1	82.1%	57.1%		86.4%	80.8%	86.7%	80.4%		32.3%	3.43% (active)	40.1%	68.9%	81.9%	71.7%	77.8%	52.3%	63.5%	51.6%	73.5%	83.5%
COc1cc(C2CC(=O)Nc3c2cnn3Cc2ccco2)cc2c1OCCO2 (stereo unspecified)	86.8%	91.3%	97%	102%	93.1%	96.9%	64.3%	111%	65.6%	8.04% (active)	77.2%	101%	86.2%	94.3%	97.7%	56.3%	73.9%	83.6%	88.9%	
CN1/C(=C\C=C\C2=[N+](C)c3ccccc3C2(C)C)C(C)(C)c2ccccc21	-56.6% (active)		8.16% (active)	5.75% (active)	1.47% (active)	23%	1.83% (active)		-12.6% (active)	-32.8% (active)	-8.69% (active)	1.34% (active)	20.9%	10.5%	-2.66% (active)	2.4% (active)	2.1% (active)	23.4%	14.3%	13.3%
O=C(O)c1cccnc1Br	99.6%		73.5%	113%	99.6%	94.1%	104%	121%	103%	89.4%	112%	106%	101%	102%	94.4%	98.1%	104%	110%	99.3%	107%
CCc1ccc(C(c2ccc(CC)cc2)C(Cl)(Cl)CCl)cc1	94.2%		84.1%	109%	97.6%	96.6%	81.7%	114%	84.4%	103%	93.6%	110%	99.9%	86.9%	105%	76.6%	86.3%	65.4%	91.3%	95.8%
O=C1/C(=C/c2ccc(F)cc2)CN(C(=O)CCN2CCC(=NO)CC2)C/C1=C\c1ccc(F)cc1	-14% (active)	-35.4% (active)		-5.74% (active)	-66.3% (active)	-46.4% (active)		-18.3% (active)	0.0352% (active)	4.41% (active)	-37.6% (active)	5.09% (active)	-53.9% (active)	-18.7% (active)	-0.984% (active)	-29.2% (active)	-60% (active)	11.4%	12.5%	-21.4% (active)
Oc1ccccc1/C=N/Nc1ccc2ccccc2n1	64.5%	61.8%	16.4%	62.8%	40.6%	15.3%	107%	10.7%	7.34% (active)	8.32% (active)	35.2%	33.2%	81%	-0.697% (active)	43%	28.1%	8.79% (active)	79.3%	22.9%	
OC(c1cccc(C(F)(F)F)c1)c1cnccc1NC1CCCCCC1 (stereo unspecified)	43%	54.1%		60.4%	43.9%	40.4%			22.6%	-14.7% (active)	-30.1% (active)	58.2%	79.8%	52.7%	71.4%	44.2%	57.5%	64.4%	39.2%	57.3%
O=C1OC2C(I)C3CC2C1C3c1ccccc1 (stereo unspecified)	128%		95.8%	145%	102%		114%	110%	102%	86.8%		112%	93%	96.3%	116%	111%	120%	143%	101%	129%
